Experimental data published in PubChem BioAssay (NCATS).
Inconclusive results are not listed. Active and inactive are the calls of the source. Unless noted, calls come from the whole dose curve; as a rule, active = well fitted curve in the direction sought with a large enough effect; inconclusive = small, poorly fitted or top-dose-only effect, or another doubt; inactive = no such curve, though single readings can be large; an effect the other way counts as inactive or inconclusive.

Assays:
[1] = NS1 protein of Zika virus - qHTS assay to identify small molecule inhibitors in human HEK 293 cells (AID 1347053); note: nearly all actives have a fitted effect of over 55% in size; note: potency is the fitted concentration of half-maximal effect
How it was run: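 Readout was TR-FRET using paired anti-NS1 antibodies after 24 h infection of HEK 293 cells with ZIKV MR766 (MOI = 0.5). Compound preceded virus by 1 h; reduced signal reflects lower NS1 expression.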

[2] = target: T1, Tyrosine-protein phosphatase non-receptor type substrate 1 (Homo sapiens) + Leukocyte surface antigen CD47 (Homo sapiens) (UniProt P78324+Q08722); assay: CD47-SIRPalpha protein protein interaction - LANCE assay qHTS validation (AID 1347057; active = well fitted curve in the direction sought with a large enough effect in the signal ratio, with a control signal flat, not every such curve was filed as active; the % refers to the signal ratio; note: series mostly up to about 38 µM)
T1 sequence (P78324 whole entry, looked up, the tested form may be a part): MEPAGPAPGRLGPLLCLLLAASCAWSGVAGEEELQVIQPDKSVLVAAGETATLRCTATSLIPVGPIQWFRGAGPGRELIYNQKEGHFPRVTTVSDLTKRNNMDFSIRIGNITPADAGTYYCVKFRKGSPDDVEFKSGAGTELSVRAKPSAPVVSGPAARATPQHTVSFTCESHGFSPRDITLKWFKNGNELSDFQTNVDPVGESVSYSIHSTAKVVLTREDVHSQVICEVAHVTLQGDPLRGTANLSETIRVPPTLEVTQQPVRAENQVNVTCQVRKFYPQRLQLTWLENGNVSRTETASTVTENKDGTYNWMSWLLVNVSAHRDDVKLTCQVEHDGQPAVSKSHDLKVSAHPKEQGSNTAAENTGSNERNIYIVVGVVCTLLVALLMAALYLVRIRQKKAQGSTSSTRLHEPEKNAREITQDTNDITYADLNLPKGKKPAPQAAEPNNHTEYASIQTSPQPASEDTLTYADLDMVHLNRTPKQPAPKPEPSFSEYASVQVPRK
T1 sequence (Q08722 whole entry, looked up, the tested form may be a part): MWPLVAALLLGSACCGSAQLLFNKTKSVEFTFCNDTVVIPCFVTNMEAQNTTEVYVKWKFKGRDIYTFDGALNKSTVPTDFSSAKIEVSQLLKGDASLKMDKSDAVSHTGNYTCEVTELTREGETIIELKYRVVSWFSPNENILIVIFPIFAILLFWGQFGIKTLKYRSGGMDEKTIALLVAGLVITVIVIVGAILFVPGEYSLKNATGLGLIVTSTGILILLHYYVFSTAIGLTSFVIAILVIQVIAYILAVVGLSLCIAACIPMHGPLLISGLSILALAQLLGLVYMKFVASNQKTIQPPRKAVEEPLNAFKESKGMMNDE
How it was run: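 Inhibition of soluble CD47/SIRPalpha ectodomain association by titrated compounds, measured as 665/615 nm time-resolved FRET ratio after sequential 30 min room-temperature incubations.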

[3] = target: T1, Tyrosine-protein phosphatase non-receptor type substrate 1 (Homo sapiens) + Leukocyte surface antigen CD47 (Homo sapiens); assay: CD47-SIRPalpha protein protein interaction - Alpha assay qHTS validation (AID 1347059);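 note: bead proximity luminescence from CD47 binding SIRPalpha after compound preincubation with SIRPalpha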
How it was run: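 AlphaScreen signal between CD47-His (12.5 nM) and biotin-SIRPalpha (25 nM) soluble extracellular domains, bead-captured via Ni-NTA and streptavidin. Compounds, in 7-point titrations, met SIRPalpha 30 min before CD47; PBS pH 7.4 with 0.05% IGEPAL.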

[4] = qHTS of pediatric cancer cell lines to identify multiple opportunities for drug repurposing: Primary screen for TC32 cells (AID 1347089); note: nearly all actives have a fitted effect of over 60% in size; note: potency is the fitted concentration of half-maximal effect
How it was run: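 Luminescent CellTiter-Glo read-out of metabolically active TC32 cells after 48 h compound exposure. Primary: MIPE 11-point, 0.78 nM–46 µM; NPC 8-point, 0.59 nM–46 µM. Confirmatory: 11-point dilutions.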

[5] = qHTS of pediatric cancer cell lines to identify multiple opportunities for drug repurposing: Primary screen for DAOY cells (AID 1347090); note: nearly all actives have a fitted effect of over 55% in size; note: potency is the fitted concentration of half-maximal effect
How it was run: (§1)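 Cell viability, CellTiter-Glo luminescence; 500-1,000 cells/well, 8- or 11-point titration, 48 h compound exposure at 37 degrees C, 5% CO2. Controls: DMSO neutral, bortezomib 2.3 µM final as positive.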

[6] = qHTS of pediatric cancer cell lines to identify multiple opportunities for drug repurposing: Primary screen for SJ-GBM2 cells (AID 1347091); note: potency is the fitted concentration of half-maximal effect
How it was run: as §1

[7] = qHTS of pediatric cancer cell lines to identify multiple opportunities for drug repurposing: Primary screen for A673 cells (AID 1347092); note: nearly all actives have a fitted effect of over 45% in size; note: potency is the fitted concentration of half-maximal effect
How it was run: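 A673 cells (500-1,000 cells/well in growth media) were pre-incubated 5 h at 37 degrees C, then exposed to compounds for 48 h. Viability was read as CellTiter-Glo luminescence; concentration-response curves came directly from the primary screen.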

[8] = qHTS of pediatric cancer cell lines to identify multiple opportunities for drug repurposing: Primary screen for SK-N-MC cells (AID 1347093); note: potency is the fitted concentration of half-maximal effect
How it was run: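 Metabolically active cells were quantified by ATP-dependent luminescence (CellTiter-Glo, 15 min at room temperature) following 48 h treatment. Cells had been plated at 500-1,000 per well and settled for 5 h beforehand.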

[9] = qHTS of pediatric cancer cell lines to identify multiple opportunities for drug repurposing: Primary screen for BT-37 cells (AID 1347094); note: potency is the fitted concentration of half-maximal effect
How it was run: (§2)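 Cells seeded at 500-1,000 cells/well in growth media, rested 5 hours at 37 degrees C, 5% CO2, then dosed; MIPE compounds at 11-point (from 0.78 nM) and NPC at 8-point (from 0.59 nM) final concentrations. Viability by CellTiter-Glo luminescence after 48 hours.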

[10] = qHTS of pediatric cancer cell lines to identify multiple opportunities for drug repurposing: Primary screen for NB-EBc1 cells (AID 1347095); note: potency is the fitted concentration of half-maximal effect
How it was run: as §2

[11] = qHTS of pediatric cancer cell lines to identify multiple opportunities for drug repurposing: Primary screen for U-2 OS cells (AID 1347096); note: nearly all actives have a fitted effect of over 50% in size; note: potency is the fitted concentration of half-maximal effect
How it was run: (§3)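 Cells (500-1,000/well) rested 5 h, then received compounds for 48 h; metabolically active cells were measured by CellTiter-Glo luminescence. Final concentrations spanned up to 46 µM (MIPE, 11-point) or 0.59 nM-46 µM (NPC, 8-point) in primary screens, 11-point in follow-ups.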

[12] = qHTS of pediatric cancer cell lines to identify multiple opportunities for drug repurposing: Primary screen for Saos-2 cells (AID 1347097); note: nearly all actives have a fitted effect of over 40% in size; note: potency is the fitted concentration of half-maximal effect
How it was run: as §2

[13] = qHTS of pediatric cancer cell lines to identify multiple opportunities for drug repurposing: Primary screen for SK-N-SH cells (AID 1347098); note: nearly all actives have a fitted effect of over 65% in size; note: potency is the fitted concentration of half-maximal effect
How it was run: as §3

[14] = qHTS of pediatric cancer cell lines to identify multiple opportunities for drug repurposing: Primary screen for NB1643 cells (AID 1347099); note: nearly all actives have a fitted effect of over 50% in size; note: potency is the fitted concentration of half-maximal effect
How it was run: as §2

[15] = qHTS of pediatric cancer cell lines to identify multiple opportunities for drug repurposing: Primary screen for LAN-5 cells (AID 1347100); note: potency is the fitted concentration of half-maximal effect
How it was run: as §3

[16] = qHTS of pediatric cancer cell lines to identify multiple opportunities for drug repurposing: Primary screen for BT-12 cells (AID 1347101); note: nearly all actives have a fitted effect of over 25% in size; note: potency is the fitted concentration of half-maximal effect
How it was run: as §3

[17] = qHTS of pediatric cancer cell lines to identify multiple opportunities for drug repurposing: Primary screen for OHS-50 cells (AID 1347103); note: nearly all actives have a fitted effect of over 40% in size; note: potency is the fitted concentration of half-maximal effect
How it was run: as §3

[18] = qHTS of pediatric cancer cell lines to identify multiple opportunities for drug repurposing: Primary screen for RD cells (AID 1347104); note: nearly all actives have a fitted effect of over 55% in size; note: potency is the fitted concentration of half-maximal effect
How it was run: as §2

[19] = qHTS of pediatric cancer cell lines to identify multiple opportunities for drug repurposing: Primary screen for Rh18 cells (AID 1347102); note: nearly all actives have a fitted effect of over 65% in size; note: potency is the fitted concentration of half-maximal effect
How it was run: as §3

[20] = qHTS of pediatric cancer cell lines to identify multiple opportunities for drug repurposing: Primary screen for MG 63 (6-TG R) cells (AID 1347105); note: nearly all actives have a fitted effect of over 50% in size; note: potency is the fitted concentration of half-maximal effect
How it was run: as §2

Measured: Potency

CCN(CC)C(=O)c1ccc(O)c(OC)c1
not listed: [19] | [20]
inactive: all other assays above

CCC(=O)O[C@]1(C(=O)CO)CC[C@H]2[C@@H]3CCC4=CC(=O)CC[C@]4(C)[C@@H]3CC[C@@]21C
not listed: [2] | [3] | [14] | [16] | [17]
inactive: all other assays above

O=C1NCC2(CCN(CCc3ccccc3)CC2)O1
not listed: [19]
inactive: all other assays above

C[C@@H](O)[C@H]1C(=O)N2C(C(=O)O)=C(S[C@@H]3CN[C@H](C(=O)N(C)C)C3)[C@H](C)[C@H]12
not listed: [2] | [3] | [14] | [15]
inactive: all other assays above

O=c1ccn([C@@H]2O[C@H](CO)[C@H](O)[C@H]2O)c(=O)[nH]1
not listed: [2] | [3] | [13] | [14]
inactive: all other assays above

Clc1ccc(Cn2c(CN3CCCC3)nc3ccccc32)cc1
inactive: [1] | [2] | [3] | [5] | [6] | [8] | [10] | [11] | [18] | [20]

O=C(NCCN1CCOCC1)c1ccc(Cl)cc1
not listed: [6] | [15]
inactive: all other assays above

O=C(O)c1cc(-c2ccccc2)nc2ccccc12
active: [8] 49.1 µM
not listed: [2] | [3]
inactive: all other assays above

CCn1cc(C(=O)O)c(=O)c2ccc(C)nc21
not listed: [14]
inactive: all other assays above

CC1(C)CCC(CN2CCN(c3ccc(C(=O)NS(=O)(=O)c4ccc(NCC5CCOCC5)c([N+](=O)[O-])c4)c(Oc4cnc5[nH]ccc5c4)c3)CC2)=C(c2ccc(Cl)cc2)C1
active: [5] 14.8 µM | [6] 2.96 µM | [7] 18.7 µM | [8] 0.0074 µM | [9] 27.3 µM | [10] 1.87 µM | [11] 18.7 µM | [12] 14.8 µM | [14] 0.0418 µM | [15] 1.05 µM | [16] 30.6 µM | [19] 10.5 µM | [17] 15.3 µM | [18] 18.7 µM | [20] 11.8 µM
inactive: [1] | [4]

CCN(CC)CCNC(=O)c1ccc(N)cc1
not listed: [16]
inactive: all other assays above

O=C(O)Cc1cccc2ccccc12
not listed: [2] | [3] | [19] | [20]
inactive: all other assays above

C[N+](C)(C)CCCCCC[N+](C)(C)C
not listed: [14]
inactive: all other assays above

NCCS
not listed: [15] | [16]
inactive: all other assays above

C[C@H]1[C@H](NC(=O)C(=NOC(C)(C)C(=O)O)c2csc(N)n2)C(=O)N1S(=O)(=O)O
not listed: [2] | [3] | [14] | [19]
inactive: all other assays above

Clc1ccc(C(c2ccc(Cl)cc2)n2cc[n+](CC(OCc3ccc(Cl)cc3Cl)c3ccc(Cl)cc3Cl)c2)cc1 (stereo not drawn)
inactive: [3] | [4]
active: [1] 11.8 µM | [5] 23.5 µM | [6] 23.5 µM | [7] 18.7 µM | [8] 7.43 µM | [9] 21.7 µM | [10] 23.5 µM | [12] 11.8 µM | [13] 24.1 µM | [14] 23.5 µM | [15] 18.7 µM | [16] 21.7 µM | [19] 23.5 µM | [17] 17.2 µM | [18] 33.2 µM | [20] 23.5 µM

CC(=O)c1ccc(S(=O)(=O)NC(=O)NC2CCCCC2)cc1
not listed: [6] | [20]
inactive: all other assays above

CCN1CCC[C@H]1CNC(=O)c1cc(S(N)(=O)=O)ccc1OC
not listed: [16]
inactive: all other assays above

NC[C@@H]1O[C@@H](O[C@H]2[C@@H](O)[C@H](O[C@@H]3[C@@H](O)[C@@H](N)C[C@H](N)[C@H]3O[C@H]3O[C@H](CN)[C@@H](O)[C@@H](O)[C@H]3N)O[C@H]2CO)[C@H](N)[C@@H](O)[C@@H]1O
not listed: [2] | [3] | [14] | [16]
inactive: all other assays above

CC(=O)CCCCn1c(=O)c2c(ncn2C)n(C)c1=O
not listed: [2] | [3] | [15]
inactive: all other assays above

CCN(CC)CCOC(=O)c1ccc(N)cc1
not listed: [7] | [16]
inactive: all other assays above

CC(C)C(C)C=CC(C)C1CCC2C3=CC=C4CC(O)CCC4(C)C3CCC21C (stereo not drawn)
not listed: [2] | [3] | [13]
inactive: all other assays above

NC1=N[C@@]2(c3cc(NC(=O)c4ccc(F)cn4)ccc3F)COC[C@@H]2CS1
active: [5] 4.69 µM | [6] 0.296 µM | [7] 0.0074 µM | [8] 0.833 µM | [9] 0.122 µM | [10] 1.87 µM | [12] 0.372 µM | [15] 0.132 µM | [16] 0.153 µM | [17] 0.137 µM
inactive: [1] | [4] | [11] | [19]

O=C1c2ccccc2-[n+]2ccc3c([nH]c4ccccc43)c21
active: [1] 1.05 µM | [4] 4.66 µM | [5] 2.96 µM | [6] 0.833 µM | [7] 1.18 µM | [8] 1.32 µM | [9] 2.43 µM | [10] 0.833 µM | [11] 9.35 µM | [12] 2.35 µM | [13] 1.52 µM | [14] 5.26 µM | [15] 1.66 µM | [19] 2.35 µM | [17] 2.17 µM | [18] 1.87 µM

CC(=O)N[C@@H](CS)C(=O)O
not listed: [7] | [15] | [16] | [19]
inactive: all other assays above
